Laboratory results as given in PubChem BioAssay (NCI).
The panel holds about 83,000 compounds, 20% with a hit somewhere; the sample as a whole holds those more often.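 Assay: single dose, 48 h. Readout: percent growth (0 = no net growth; negative = cell death). Active: <10.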 Calls of active or inactive are those of the source.

Each compound was assayed on SK-MEL-28 melanoma (assay: NCI-60 one-dose screen, 48 h (100 = growth as untreated, 0 = no growth, -100 = all killed)). Settings: 10 µM unless noted.
Experimental: Growth inhibition of the SK-MEL-28 human tumor cell line is measured as a screen for anti-cancer activity. Cells are grown in 96 well plates and exposed to the test compound for 48 hours. Compounds are tested at a single concentration, which is 10^-5 M for most compounds. The reported endpoint is percent growth (GI% or GIPRCNT), where numbers from 0 - 100% represent growth inhibition, and numbers from -100% - 0 represent cell death. For example, a value of 40 represents 60% growth inhibition. A value of 0 means no net growth occurred over the course of the experiment. A value of -40 indicates 40% of cells at the beginning of the experiment died by the end of the experiment. A value of -100 means all cells are dead at the end of the experiment.
NCI-60 Human Tumor Cell Lines Screen was performed using the standard one-dose NCI protocol, which is described in more detail at https://dtp.cancer.gov/discovery_development/nci-60/default.htm.
Compounds with GIPRCNT values below 10 were considered active. Activity score was based on GIPRCNT using the following formula: […]
Score is 0 for GIPRCNT values of 100 or above, 50 for GIPRCNT values of 0, and 100 for GIPRCNT values of -100.

Question: Which growth does the source give for `COc1cc(-c2ccc(-[n+]3nc(-c4ccc([N+](=O)[O-])cc4)nn3-c3ccc([N+](=O)[O-])cc3)c(OC)c2)ccc1-[n+]1nc(-c2ccc([N+](=O)[O-])cc2)nn1-c1ccc([N+](=O)[O-])cc1` here?
Answer: The growth was 73.1% (inactive).

Question: How did the growth turn out when `Oc1ccc(Cl)cc1Cc1cc(Cl)ccc1O` was run?
Answer: Its growth is 35.6% (inactive).

Question: How did the growth turn out when `O=C1c2ccccc2Cc2cccc(Cl)c21` was run?
Answer: The growth was 101% (inactive).

Question: With `O=C(CCl)N(c1ccccc1)c1ccccc1` as the compound, how does the growth read?
Answer: The growth was 110% (inactive).

Question: With `COC(=O)[C@]1(C)CCC[C@]2(C)c3ccc(C(C)C)cc3C(=O)[C@@H](Br)[C@@H]12` as the compound, how does the growth read?
Answer: The growth was 100% (inactive).

Question: Which growth does the source give for `COc1cc(/C=C/c2ccnc3ccccc23)cc(OC)c1OC` here?
Answer: The growth was 34% (inactive).

Question: Which growth does the source give for `C(=N\Nc1ccc2ccccc2n1)/c1ccccn1` here?
Answer: Its growth is 32.9% (inactive).

Question: How did the growth turn out when `Cn1ccc(=Nc2ccc(NC(=O)c3ccc(N=c4ccn(C)c5ccc([N+](=O)[O-])cc45)cc3)cc2)cc1` was run?
Answer: Its growth is 87.3% (inactive).

Question: With `CCOc1ccc(C(C[N+](=O)[O-])Sc2ccccc2N)cc1` (stereo not given) as the compound, how does the growth read?
Answer: The growth was -36.4% (active).

Question: For `CCNc1nnnn1CC`, which growth is on record?
Answer: The growth was 113% (inactive).

Question: `Cc1c(O)ccc(SC#N)c1C` was tested. Which growth did it give?
Answer: The growth was 99.5% (inactive).

Question: Which growth does the source give for `Fc1ccc(NCCS)cc1` here?
Answer: Its growth is 103% (inactive).

Question: `NC(=S)N/N=C\c1nccc2c(N)cccc12` was tested. Which growth did it give?
Answer: Its growth is 44.6% (inactive).

Question: With `O=C(Nc1ccc(Cl)c(Cl)c1)Nc1ccccc1O` as the compound, how does the growth read?
Answer: The growth was 107% (inactive).

Question: How did the growth turn out when `Cc1nnc(N/N=C/c2ccc([N+](=O)[O-])o2)[nH]c1=O` was run?
Answer: Its growth is 25.4% (inactive).

Question: For `COc1c(C)c2c(c(O)c1C/C=C(\C)CCC(=O)O)C(=O)OC2`, which growth is on record?
Answer: Its growth is 31.3% (inactive).

Question: `O=C(c1ccccc1)c1cc2ccccc2oc1=O` was tested. Which growth did it give?
Answer: Its growth is 119% (inactive).

Question: How did the growth turn out when `CCCCCCCCCCCCCCCCSC(=NCC)NCC` was run?
Answer: Its growth is 43% (inactive).

Question: How did the growth turn out when `N=C(N)Sc1cccc[n+]1[O-]` was run?
Answer: The growth was 26.1% (inactive).

Question: With `NCCCN(CCCN)CCCNCc1c2ccccc2c(CNCCCN(CCCN)CCCN)c2ccccc12` as the compound, how does the growth read?
Answer: Its growth is 106% (inactive).

Question: Which growth does the source give for `CN(C)c1ccc2cc3c(cc2c1)Oc1ccccc1N3.[Cl][Zn][Cl]` here?
Answer: Its growth is 111% (inactive).

Question: `CN(C)CC(C)(CN(C)C)C(=O)/C=C/c1c(Cl)cccc1Cl` was tested. Which growth did it give?
Answer: Its growth is 4.32% (active).

Question: Which growth does the source give for `CCCCCCCCC(=O)OCCCC(CCC(CCC1CCCO1)OC(=O)CCCCCCCC)OC(=O)CCCCCCCC` (stereo not given) here?
Answer: Its growth is 102% (inactive).

Question: With `Nc1ccc(Oc2ccccc2)c(Cl)c1` as the compound, how does the growth read?
Answer: Its growth is 106% (inactive).

Question: How did the growth turn out when `CCCOS(=O)(=O)c1ccccc1` was run?
Answer: Its growth is 122% (inactive).

Question: Which growth does the source give for `O=S(=O)(O)c1cnccn1` here?
Answer: The growth was 107% (inactive).

Question: `N#CC(I)CS(=O)(=O)c1ccccc1` (stereo not given) was tested. Which growth did it give?
Answer: The growth was 97% (inactive).

Question: How did the growth turn out when `CCCCCCCCCCCCCCCCCC[S+](C)CC` (stereo not given) was run?
Answer: The growth was 48.6% (inactive).

Question: Which growth does the source give for `COC(=O)C(=[N+]=[N-])C(=O)c1ccc([N+](=O)[O-])o1` here?
Answer: The growth was 109% (inactive).

Question: For `CCCCCC[C@@H](O)C/C=C\CCCCCCCC(=O)OCCOC`, which growth is on record?
Answer: Its growth is 105% (inactive).

Question: With `COc1cc([C@@H]2c3cc4c(cc3[C@H](OC3OC5COC(c6ccccc6)OC5C(O)C3O)[C@H]3COC(=O)[C@H]23)OCO4)cc(OC)c1OC` (stereo not given in full) as the compound, how does the growth read?
Answer: Its growth is 58.3% (inactive).

Question: `Cc1ccc(N2C(=O)C=CC2=O)cc1` was tested. Which growth did it give?
Answer: The growth was 112% (inactive).

Question: For `CCN(CC)CC(O)c1cc(-c2ccc(Cl)cc2)nc2cc(Cl)ccc12` (stereo not given), which growth is on record?
Answer: Its growth is -56.6% (active).

Question: `CCCCCC/C=C1\CCC(CN2CCCC2)C1=O` (stereo not given) was tested. Which growth did it give?
Answer: Its growth is 114% (inactive).

Question: Which growth does the source give for `O=C(c1ccccc1)N(CCCl)C(=O)N(CCCl)C(=O)c1ccccc1` here?
Answer: Its growth is 106% (inactive).

Question: For `Nc1ccc(C(=O)/C=C/c2ccccc2)cc1`, which growth is on record?
Answer: The growth was 113% (inactive).

Question: Which growth does the source give for `Cc1cc(I)nc2ccccc12` here?
Answer: The growth was 112% (inactive).

Question: With `Cc1nc([N+](=O)[O-])c(Sc2nncc(-c3ccccc3)n2)n1C` as the compound, how does the growth read?
Answer: The growth was 89.1% (inactive).

Question: How did the growth turn out when `Cc1ccc2cccc(OC(=O)Nc3cccc(C(F)(F)F)c3)c2n1` was run?
Answer: Its growth is 84.6% (inactive).

Question: With `Cc1cc(C(N)=O)cc(C)c1C(=O)OCCCl` as the compound, how does the growth read?
Answer: The growth was 110% (inactive).
